Measurements reported in PubChem BioAssay (NCI).
Compounds without any hit were thinned out: in the full panel of roughly 83,000, 20% have a hit.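 Interpretation: 100, growth as untreated; towards 0, rising growth inhibition; 0, no net growth; 0 to -100, cell death. Compounds scoring below 10 were considered active.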 Unmarked numbers belong to inactive results. Active and inactive are the calls of the source.

Assays:
Assay in all cases: NCI-60 one-dose screen, 48 h (100 = growth as untreated, 0 = no growth, -100 = all killed)
HCT-15 colon = conditions: 10 µM unless noted
HT29 colon = conditions: 10 µM unless noted
SNB-75 CNS = conditions: 10 µM unless noted
SNB-19 CNS = conditions: 10 µM unless noted
PC-3 prostate = conditions: 10 µM unless noted
SK-MEL-5 melanoma = conditions: 10 µM unless noted
UACC-62 melanoma = conditions: 10 µM unless noted
LOX IMVI melanoma = conditions: 10 µM unless noted
SK-MEL-28 melanoma = conditions: 10 µM unless noted
SK-MEL-2 melanoma = conditions: 10 µM unless noted
SN12C renal = conditions: 10 µM unless noted
UO-31 renal = conditions: 10 µM unless noted
TK-10 renal = conditions: 10 µM unless noted
ACHN renal = conditions: 10 µM unless noted
CAKI-1 renal = conditions: 10 µM unless noted
A498 renal = conditions: 10 µM unless noted
MOLT-4 leukemia = conditions: 10 µM unless noted
U251 CNS = conditions: 10 µM unless noted
CCRF-CEM leukemia = conditions: 10 µM
EKVX NSCLC = conditions: 10 µM

SMILES | growth (HCT-15 colon) | growth (HT29 colon) | growth (SNB-75 CNS) | growth (SNB-19 CNS) | growth (PC-3 prostate) | growth (SK-MEL-5 melanoma) | growth (UACC-62 melanoma) | growth (LOX IMVI melanoma) | growth (SK-MEL-28 melanoma) | growth (SK-MEL-2 melanoma) | growth (SN12C renal) | growth (UO-31 renal) | growth (TK-10 renal) | growth (ACHN renal) | growth (CAKI-1 renal) | growth (A498 renal) | growth (MOLT-4 leukemia) | growth (U251 CNS) | growth (CCRF-CEM leukemia) | growth (EKVX NSCLC)
CN(CCC#N)c1ccc(/C=C(\C#N)c2cccc(C(F)(F)F)c2)cc1 | 39.9% | 23.5% | 90.1% | 79% | 61.1% | 57.8% | 55.3% | 63.2% | 71.9% | 51% | 72.1% | 53.4% | 69.3% | 76.1% | 49.8% | 74.1% | 53.8% |  |  | 
O=C(Nc1cccc2[nH]c(C(F)(F)F)nc12)c1ccc(F)cc1 | 96.9% | 99.3% | 97.3% | 78.6% |  |  | 51.6% | 87.8% | 79.7% |  | 81.8% | 63% | 113% | 82.7% | 84% | 19% | 65.5% | 71.7% | 51.7% | 
CCOC(=O)c1c(C)oc2ncnc(Nc3ccc(C(=O)NCCc4ccccc4)cc3)c12 | 92.3% | 58.9% | 7.02% (active) | 84.1% | 59.2% | 85.6% | 95% | 75.2% | 87.9% | 82.5% | 99.4% | 97.4% | 102% | 88.7% | 92.6% | 77.6% | 105% |  | 81% | 90.4%
COc1cc2ncnc(-n3ncc4cc(NC(=O)Nc5ccccc5)ccc43)c2cc1OC | 21% | 29.1% | -12.4% (active) | 44.7% | -18.4% (active) | 40.2% | 23.9% | 1.66% (active) | -15.1% (active) | -4.23% (active) | 3.79% (active) | -44.4% (active) | -41.1% (active) | 17.1% | 16.1% | -33.4% (active) | 3.89% (active) |  | 22.9% | -1.75% (active)
O=C1Nc2ccccc2/C1=C/c1cn(CC(O)Cn2cc(/C=C3\C(=O)Nc4ccccc43)c3ccccc32)c2ccccc12 (stereo unspecified) | -69.8% (active) | -20.2% (active) | -95.9% (active) | -43% (active) | -86.3% (active) | -80.2% (active) | -75.2% (active) | -84.5% (active) | -85% (active) | -57.6% (active) | -53.6% (active) | -9.18% (active) | -15.1% (active) | -68.4% (active) | 9.83% (active) | -73.2% (active) | -29.4% (active) |  | -30.6% (active) | -62.3% (active)
CC(=O)C(CO)C(=O)Nc1ccccc1 (stereo unspecified) | 98.8% | 101% | 63.3% | 101% | 102% | 103% | 98.2% | 83.7% | 99.8% | 90.4% | 101% | 106% | 109% | 93.3% | 94.8% |  | 102% |  | 99.2% | 
O=C(Nn1cnc2ccccc21)N1CCCC1 | 112% | 109% | 107% |  | 106% | 113% | 105% | 98.1% | 116% | 116% | 106% | 88.1% | 113% | 99.1% | 98.8% | 115% | 87.1% | 99.8% | 127% | 94%
O=C(Nc1ccccc1)Nc1ccc(Nc2ncnc3sc4c(c23)CCCC4)cc1 | 110% | 96.2% | 93.3% | 95.9% | 89.9% |  | 97.9% | 99.5% | 116% | 114% | 99.3% | 71.6% | 124% | 101% | 100% | 83.4% | 89.5% |  | 92.4% | 102%
CSc1nc(N)n2nccc2n1 | 108% | 102% | 78.5% | 99.7% | 93.5% | 98.8% | 98.6% | 97.4% | 98.5% | 115% | 96.8% | 65.4% | 99.8% | 112% | 70.6% | 109% | 98.9% |  |  | 
CCOC(=O)CCCCCCCCC(=O)OCC | 117% | 109% | 102% |  | 101% | 107% | 102% | 96.9% | 110% | 112% | 102% | 95.7% | 104% | 113% | 105% | 93.9% | 95.2% | 97.2% | 107% | 118%
C/C=C(/C)C(=O)OC1C=C(CO)C(=O)C(OC(=O)C2(C)OC2C)C1C(C)C (stereo unspecified) | -14.5% (active) | -60.3% (active) | 23.6% |  | -7.66% (active) | -92.8% (active) | -73.7% (active) | -83.8% (active) | -49% (active) | -49.7% (active) | -44.4% (active) | -96.3% (active) | -31.8% (active) | -96.8% (active) | -23.6% (active) | 1.46% (active) | -3.66% (active) | -23.1% (active) | 1.28% (active) | -11.8% (active)
COc1cc(-c2cc3cnccc3c3nc(N)c4ccncc4c23)cc(OC)c1OC | 38.5% | 47.6% | -2.5% (active) | 53.3% | 37.3% | 44.6% | 41.6% | 36.1% | 75.3% | 70.1% | 40.7% | 11.9% | 22.6% | 34.5% | 43.6% | -16.8% (active) | 32.9% |  | 36.5% | 55.3%
COC(=O)c1c[n+]([O-])ccc1OC | 103% | 107% | 96.6% | 101% | 99.5% | 99.7% | 101% | 104% | 91.4% | 117% | 98.2% | 85.2% | 102% | 108% | 97.2% | 111% | -47.4% (active) |  |  | 
Nc1nc2c(c3cnccc13)C(c1cccc(Br)c1)Cc1cnccc1-2 (stereo unspecified) | 7.06% (active) | 4.32% (active) | 18.9% | 24% | 11.6% | -30.4% (active) | 21.8% |  | 49.4% | 27.2% | 27.5% | 21.4% | 28.5% | 16.7% | 25.6% | -10.6% (active) | 11.6% |  | 6.84% (active) | 27.6%
COC(=O)c1cc(=O)nc(N/N=C/c2ccccc2O)s1 | 70.4% | 92.9% | 110% | 95.3% | 86.3% | 91.6% | 94.8% |  | 101% | 97.9% | 90.9% | 61.4% | 112% | 92.3% | 79% | 112% | 72.1% |  |  | 
NCCCOc1cc(Cl)ccc1NC(=O)c1cc2ccccc2cc1OCCCN | 4.32% (active) | -91.3% (active) | -90.9% (active) |  | -76.3% (active) | -86.4% (active) | 26.4% | -81.3% (active) | -96.5% (active) | -93.9% (active) | 19.7% | 25% | -97.4% (active) | -79% (active) | 59% | 2.33% (active) | -52.3% (active) | -93.2% (active) |  | -16.1% (active)
CC(Br)c1nc2ccccc2cc1C(N)=O (stereo unspecified) | 98.9% | 105% | 88.3% |  | 103% | 104% | 93.7% |  | 107% | 110% | 90.5% | 92.6% | 96.8% | 109% |  | 94.7% | 86.4% | 97.9% | 84.5% | 
N#CCCCCCCCCCCC#N | 99.4% | 95.7% | 103% |  | 95.8% | 110% | 101% | 99.4% | 111% | 108% | 105% | 92.9% | 92.4% | 107% | 95.2% |  | 105% | 105% | 97.5% | 97%
